Measured values taken from PubChem BioAssay (NCI).
The panel holds about 83,000 compounds, 20% with a hit somewhere; the sample as a whole holds those more often.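 Step 1: grow cells in 96-well plates. Step 2: add test compound at a single concentration. Step 3: incubate 48 h. Step 4: record percent growth.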 Unmarked numbers belong to inactive results. Calls of active or inactive are those of the source. Rule for the calls: active = growth percent below 10; inactive = the rest.

Key:
Assay in all cases: NCI-60 one-dose screen, 48 h (100 = growth as untreated, 0 = no growth, -100 = all killed)
Details in all cases: 10 µM unless noted
NCI-H23 lung = system: NCI-H23 lung
NCI-H226 lung = system: NCI-H226 lung
NCI-H322M lung = system: NCI-H322M lung
HOP-62 NSCLC = system: HOP-62 NSCLC
NCI-H460 lung = system: NCI-H460 lung
HOP-92 NSCLC = system: HOP-92 NSCLC
NCI-H522 lung = system: NCI-H522 lung
A549/ATCC NSCLC = system: A549/ATCC NSCLC
786-0 renal = system: 786-0 renal
COLO 205 colon = system: COLO 205 colon

Row | SMILES | growth (NCI-H23 lung) | growth (NCI-H226 lung) | growth (NCI-H322M lung) | growth (HOP-62 NSCLC) | growth (NCI-H460 lung) | growth (HOP-92 NSCLC) | growth (NCI-H522 lung) | growth (A549/ATCC NSCLC) | growth (786-0 renal) | growth (COLO 205 colon)
1 | COC(=O)c1oc2c(C(C)=O)c(OCCN3CCCCC3)ccc2c1C | 97.9% | 118% | 84.9% | 125% | 131% | 60.4% | 79.6% | 123% | 52.9% | 130%
2 | COc1ccc(CCNC=O)cc1OC | 101% | 89.1% | 96.4% | 107% | 102% | 93.4% | 131% | 107% | 99.2% | 96.3%
3 | CCN(CC)CCC(C(=O)O)(c1ccccc1)c1ccccc1 | 95.3% | 106% | 103% | 86.5% | 105% | 101% | 89.7% | 110% | 96.4% | 101%
4 | COc1cc(/C=C\c2cc(/C=C\c3ccc(O)c(OC)c3)n(C(=O)CNc3ccccc3OC)n2)ccc1O | 69.7% | 86% | 90.5% | 86.4% | 81.6% | 81.8% | 21.9% | 83.7% | 97.4% | 107%
5 | CC(=O)N1N=C2N(Cc3ccccc3)C(=O)c3c(sc4c3CCCC4)N2C1c1cn(-c2ccccc2)nc1-c1ccc(Cl)cc1 (stereo not given) | 88.6% | 91.9% | 97.9% | 98.6% | 111% | 81% | 101% | 95.9% | 92.6% | 101%
6 | CN(C)c1ccc(/C=N/N=C(N)N)cc1 | 81.2% | 82.2% | 99.4% | 75.3% | 83.2% | 73.6% | 66.7% | 70.7% | 103% | 54.7%
7 | Fc1ccc(/C=N/n2c(-c3cc(Cl)cc(Cl)c3Cl)nn(CNc3ccc(Cl)nn3)c2=S)cc1 | 86.3% | 97.1% | 94.9% | 82.4% | 112% | 49.5% | 82.8% | 99.3% | 85.5% | 100%
8 | NC(CCCC(N)C(=O)c1ccccc1)C(=O)O (stereo not given) | 98.4% | 102% | 87.7% | 90.3% | 112% | 116% | 64.4% | 92.8% | 102% | 104%
9 | O=S(=O)(Nc1cccc2cc(OS(=O)(=O)c3ccccc3)ccc12)c1ccccc1 | 73.8% | 74.7% | 90.1% | 46.3% | 29.7% | 57.6% | 40.5% | 57.1% | 81.2% | 51.9%
10 | CC(CCC(=O)O)[C@H]1CCC2C3C(=O)C[C@@H]4CC(=O)CC[C@]4(C)C3CC(=O)[C@@]21C (stereo not given in full) | 101% | 103% | 111% | 112% | 107% | 96.2% | 117% | 98.7% | 106% | 119%
11 | COC1=C(OC)C(=O)C=CC1=O | 111% | 107% | 101% | 117% | 118% | 110% | 63.7% | 109% | 103% | 99.8%
12 | COc1ccc(SC2c3ccc(O)cc3Oc3nc(N)c(C#N)c(N)c32)cc1 (stereo not given) | 93.3% | 117% | 79.2% | 64.4% | 79.3% | 112% | 86.3% | 84.6% | 81.6% | 115%
13 | CCn1cc(C(=O)O)c(=O)c2cc(F)c(N3CCN(CC(=O)Nc4ccc(C(C)=O)cc4)CC3)cc21 | 93% | 86.3% | 101% | 101% | 107% | 92.8% | 96.9% | 94.6% | 98% | 121%
14 | CCC1S/C(=N\N=C(/C)c2cccs2)N(c2ccccc2)C1=O (stereo not given) | 101% | 136% | 109% | 65.4% | 112% | 85.1% | 82.2% | 89.5% | 86.2% | 114%
15 | COc1ccc(-c2ccc(NC(=O)Nc3cccc(C(F)(F)F)c3)c(C)n2)cc1 | 47.6% | 58.1% | 64.4% | 68% | 48.7% | 68.8% | 28.5% | 42.5% | 77.3% | 84.5%
16 | O=C(Nc1ccccc1Cl)c1c[nH]c(=O)c(-c2ccc(N3CCCOC4(CC4)C3)cc2)c1 | 46.9% | 50.9% | 78% | 69.7% | 63.8% | 70.4% | 53.6% | 57.8% | 68.2% | 81.4%
17 | Nc1ccc(S(=O)(=O)Nc2ccnn2-c2ccccc2)cc1 | 107% | 106% | 95% | 112% | 108% | 97.9% | 101% | 97.7% | 105% | 109%
18 | N#Cc1c2c(c(N)[nH]c1=O)C(=O)NC2(O)c1ccccc1 (stereo not given) | 98.8% | 99.2% | 103% | 104% | 118% | 114% | 85.1% | 97.1% | 104% | 107%
19 | COc1cc(-c2nc3sc(C)cn3c2/C=C2\C(=O)Nc3ccccc32)c(Br)c(OC)c1OC | 74.4% | 80.1% | 55.8% | 26% | 8.76% (active) | 44.2% | -10.6% (active) | 50.3% | 22.9% | 52.7%
20 | COc1cc2c(cc1OCCCCC(=O)Nc1ccc(-c3nc4ccccc4s3)cc1)N=C[C@@H]1CCCN1C2=O | -11.4% (active) | -43.7% (active) | -0.382% (active) | -2.65% (active) | -19.5% (active) | -53% (active) | -54% (active) | -42.2% (active) | -6.44% (active) | -60.5% (active)
21 | O=C(Nc1ccc(-n2ccc3c(NC(=O)c4ccccc4)ncnc32)cc1)c1cccc(C(F)(F)F)c1 | 80.6% | 70.8% | 62.9% | 71.5% | 10.2% | 81.2% | 45.4% | 32.7% | 56.2% | 51.9%
22 | CCOC(=O)C1CN(Cc2ccccc2)C(=O)C1=O (stereo not given) | 105% | 93.3% | 94.9% | 98.8% | 106% | 84.3% | 98.6% | 112% | 105% | 93.6%
23 | CN(C)CCS(=O)(=O)Nc1cc(-c2ccc3ncnc(Nc4ccc(F)c(Cl)c4)c3c2)cnc1Cl | -10.1% (active) | 1.48% (active) | -21.5% (active) | -5.38% (active) | 7.68% (active) | -21.4% (active) | -17.7% (active) | -31.7% (active) | 12.8% | -80% (active)
24 | COc1ccc2c(c1)OC(N)=C(C#N)C2c1ccc(F)c(F)c1 (stereo not given) | 48.2% | 69.2% | 51.4% | 44.9% | 14.4% | 76.3% | -12.6% (active) | 37.1% | 41.4% | 10.3%
25 | COc1cccc(C2CC(c3cc(OC)c(OC)c(OC)c3)=NN2)c1 (stereo not given) | 89.6% | 91.7% | 99.6% | 83% | 93.7% | 80% | 80.3% | 84.4% | 86.9% | 106%
26 | CCN(CC)CCNC(=O)c1c(C)[nH]c(/C=C2\C(=O)Nc3cc(NC(=O)NC(=O)c4ccc(OC)cc4F)ccc32)c1C | 103% | 108% | 105% | 109% | 83.7% | 94.9% | 104% | 85.3% | -55.6% (active) | 94.7%
27 | Cl[C@@H]1CCO[C@H](c2cc3ccccc3c3ccccc23)C1 | 95.5% | 89.8% | 94.6% | 98.8% | 99% | 89.1% | 82.6% | 93.6% | 88.7% | 104%
